Consider 25 compounds from PubChem BioAssay (Tox21).

Test [1] in a line: qHTS assay to identify small molecule antagonists of the estrogen related receptor (ERR) signaling pathway from Tox21 library - cell viability counter screen (AID 1224834). Note: nearly all actives have a fitted effect of over 30% in size. Note: potency is the fitted concentration of half-maximal effect. The following applies: ERR reporter cells viability, CellTiter-Fluor, 17.5 h; series mostly up to 92.4 µM. The method, boiled down: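 ERR reporter cells, 2,000 per well, rested 6 h, then exposed to compound in DMSO for 17.5 hours at 37 C. Viability read as fluorescence after 30 min with CellTiter-Fluor.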
For orientation: In qHTS, concentration-response curves come from the screen itself.

In test [2] the target is Luciferin 4-monooxygenase (Photinus pyralis) (UniProt P08659). Kind of test: qHTS assay to identify small molecule inhibitors of firefly luciferase (AID 1224835). Note: nearly all actives have a fitted effect of over 25% in size. Note: potency is the fitted concentration of half-maximal effect. The following applies: purified P. pyralis luciferase, luminescence inhibition; series mostly up to 115 µM. The method in brief: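 Biochemical qHTS: compounds run as interplate titrations against purified firefly enzyme, with D-luciferin and ATP each at its KM concentration. Light output recorded by CCD imaging.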
Sequence of Luciferin 4-monooxygenase (Photinus pyralis) (P08659 whole entry, looked up): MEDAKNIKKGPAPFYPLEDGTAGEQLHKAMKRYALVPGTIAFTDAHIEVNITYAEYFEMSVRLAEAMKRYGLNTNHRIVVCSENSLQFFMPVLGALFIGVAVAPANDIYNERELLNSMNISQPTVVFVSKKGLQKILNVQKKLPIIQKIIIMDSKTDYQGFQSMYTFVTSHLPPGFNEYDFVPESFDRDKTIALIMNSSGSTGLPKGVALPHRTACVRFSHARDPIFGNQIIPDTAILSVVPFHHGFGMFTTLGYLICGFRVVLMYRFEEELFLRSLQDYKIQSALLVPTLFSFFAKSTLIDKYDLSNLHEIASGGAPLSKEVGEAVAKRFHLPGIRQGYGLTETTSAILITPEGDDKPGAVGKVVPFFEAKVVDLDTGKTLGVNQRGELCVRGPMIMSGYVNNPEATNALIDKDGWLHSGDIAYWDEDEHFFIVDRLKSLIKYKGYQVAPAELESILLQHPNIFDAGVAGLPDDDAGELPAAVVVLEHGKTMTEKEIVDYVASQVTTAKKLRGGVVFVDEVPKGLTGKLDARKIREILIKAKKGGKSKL

Test [3] in a line: qHTS assay to identify small molecule agonists of the constitutive androstane receptor (CAR) signaling pathway - cell viability counter screen (AID 1224836). Note: nearly all actives have a fitted effect of over 45% in size. The following applies: HepG2-CYP2B6-hCAR viability, CellTiter-Fluor, 23 h, PK11195 added to every well; series mostly up to 92.4 µM. The method, boiled down:
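HepG2 cells stably carrying hCAR and a CYP2B6-2.2kb reporter were plated 4 h, then given compounds at 15 concentrations plus PK11195 (final 0.75 uM). After 23 h at 37 C, viability was read by CellTiter-Fluor fluorescence.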

Test [4] in a line: qHTS assay to identify small molecule antagonists of the constitutive androstane receptor (CAR) signaling pathway - cell viability counter screen (AID 1224837). Note: nearly all actives have a fitted effect of over 45% in size. Conditions: HepG2-CYP2B6-hCAR viability, CellTiter-Fluor, 23 h, co-treated with 50 nM CITCO; series mostly up to 92.4 µM. The method in brief: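 HepG2 cells stably carrying hCAR and CYP2B6-2.2kb reporter, stimulated with 50 nM CITCO and compounds at 15 concentrations for 23 h at 37 C. Viability measured by CellTiter-Fluor fluorescence.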

The nature of test [5]: qHTS assay to identify small molecule antagonists of the estrogen related receptor signaling pathway with the pleiotropic PPARgamma coactivator (PGC) from Tox21 10K library - cell viability counter screen (AID 1224840; active = well fitted cell-killing curve with a large enough effect in the repeat runs, not every such curve was filed as active; note: nearly all actives have a fitted effect of over 40% in size). The following applies: PGC/ERR reporter cells viability, CellTiter-Fluor, 17.5 h; series mostly up to 92.4 µM. The method in brief: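 PGC/ERR cells (2,000/well) plated 6 h, then compound-treated for 17.5 h at 37 C. Viability measured by CellTiter-Fluor fluorescence after 30 min at 37 C, multiplexed with the pathway assay.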

Test [6] has as its target Nuclear receptor subfamily 1 group I member 3 (Homo sapiens) (UniProt Q14994). Briefly: qHTS assay to identify small molecule antagonists of the constitutive androstane receptor (CAR) signaling pathway (AID 1224838). Note: nearly all actives have a fitted effect of over 40% in size. The following applies: HepG2-CYP2B6-hCAR luciferase, CITCO-stimulated, 24 h; series mostly up to 92.4 µM. The method, boiled down:
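HepG2 cells stably carrying hCAR and a CYP2B6-2.2kb luciferase reporter, seeded 4 hrs before compound (15 concentrations). Stimulated with 50 nM CITCO for 24 hr at 37 C. ONE-Glo luminescence read after 30 min at room temperature.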

The target is the same in test [7]. Kind of test: qHTS assay to identify small molecule agonists of the constitutive androstane receptor (CAR) signaling pathway (AID 1224839). Note: nearly all actives have a fitted effect of over 15% in size. Note: potency is the fitted concentration of half-maximal effect. Conditions: HepG2 hCAR CYP2B6-luciferase, agonist mode, 24 h; series mostly up to 92.4 µM. The method in brief:
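HepG2 cells stably expressing hCAR and a CYP2B6-2.2kb luciferase reporter were treated with compounds at 15 concentrations plus 0.75 uM PK11195 (final) for 24 h at 37 C; luminescence was read after ONE-Glo addition.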

Test [8] can be described thus: qHTS assay to identify small molecule antagonists of the estrogen related receptor signaling pathway with the pleiotropic PPARgamma coactivator (PGC) from Tox21 10K library (AID 1224841; call rule not given here; note: actives are mostly falling curves and most rising ones were filed inactive; nearly all actives have a fitted effect of over 50% in size; note: potency is the fitted concentration of half-maximal effect). Conditions: PGC/ERR reporter cell line, ONE-Glo luciferase, 18 h; series mostly up to 92.4 µM. The method in brief:
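PGC/ERR cell line, 2,000 cells/well, pre-incubated 6 hours at 37 C, then exposed to compounds for 18 hours at 37 C; luciferase read with One-Glo luminescence after 30 min at room temperature.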

Test [9] in a line: qHTS assay to identify small molecule agonists of the estrogen related receptor signaling pathway with the pleiotropic PPARgamma coactivator (PGC) from Tox21 10K library (AID 1224842). Note: nearly all actives have a fitted effect of over 15% in size. Note: potency is the fitted concentration of half-maximal effect. The following applies: PGC/ERR reporter cell line, luciferase ONE-Glo, 18 h; series mostly up to 92.4 µM. The method in brief:
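PGC/ERR reporter cell line, 2,000 cells per well, incubated 6 h at 37 C before 23 nL compound in DMSO was added. After 18 h at 37 C, One-Glo luminescence read following 30 min at room temperature.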

For test [10], the target named is Thyrotropin receptor (Homo sapiens) (UniProt P16473). Briefly: qHTS assay to identify small molecule agonists of the thyroid stimulating hormone receptor (TSHR) signaling pathway (AID 1224843; calls by dose curve; note: nearly all actives have a fitted effect of over 45% in size; note: potency is the fitted concentration of half-maximal effect). Conditions: TSHR-HEK293 cells, cAMP HTRF, agonist mode, 30 min; series mostly up to 92.4 µM. The method, boiled down: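 TSHR-HEK293 cells in agonist mode, 30 min room-temperature step, then cAMP measured by competitive HTRF (cAMP-d2 with anti-cAMP cryptate) after 1 h at room temperature. Tested at 15 concentrations in triplicate.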
Sequence of Thyrotropin receptor (Homo sapiens) (P16473 whole entry, looked up): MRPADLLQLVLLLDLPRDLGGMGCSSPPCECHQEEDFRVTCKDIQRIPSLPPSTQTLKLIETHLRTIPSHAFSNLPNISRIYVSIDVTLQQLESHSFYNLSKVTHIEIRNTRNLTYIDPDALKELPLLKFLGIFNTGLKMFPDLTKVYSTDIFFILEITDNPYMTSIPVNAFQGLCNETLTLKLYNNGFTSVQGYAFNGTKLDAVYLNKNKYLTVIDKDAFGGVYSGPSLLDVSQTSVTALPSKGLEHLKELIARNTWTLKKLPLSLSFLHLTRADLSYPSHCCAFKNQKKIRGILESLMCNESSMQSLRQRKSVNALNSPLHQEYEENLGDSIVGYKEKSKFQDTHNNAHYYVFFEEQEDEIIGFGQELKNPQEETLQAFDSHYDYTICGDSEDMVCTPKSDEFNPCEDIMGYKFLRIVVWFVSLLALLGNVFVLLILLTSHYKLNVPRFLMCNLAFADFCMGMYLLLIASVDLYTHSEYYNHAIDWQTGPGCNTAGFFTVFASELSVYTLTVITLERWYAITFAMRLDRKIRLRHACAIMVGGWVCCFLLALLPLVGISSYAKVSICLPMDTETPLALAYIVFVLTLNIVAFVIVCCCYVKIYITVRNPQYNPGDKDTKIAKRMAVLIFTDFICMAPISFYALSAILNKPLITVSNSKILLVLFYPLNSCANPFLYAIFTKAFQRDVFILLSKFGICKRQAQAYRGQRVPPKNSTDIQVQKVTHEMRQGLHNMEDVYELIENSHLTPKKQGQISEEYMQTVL

“And” between values parts separate entries of the source, which are not always exact repeats. Equal entries are not always repeated. Records with an inconclusive call do not appear. A structure can be active in one record and inactive in another. The source made the active and inactive calls. Unless noted, calls come from the whole dose curve; as a rule, active = well fitted curve in the direction sought with a large enough effect in the repeat runs; inconclusive = weak or mixed curves; inactive = no such curve, though single readings can be large; an effect the other way counts as inactive or inconclusive.

Sequence of Nuclear receptor subfamily 1 group I member 3 (Homo sapiens) (Q14994 whole entry, looked up): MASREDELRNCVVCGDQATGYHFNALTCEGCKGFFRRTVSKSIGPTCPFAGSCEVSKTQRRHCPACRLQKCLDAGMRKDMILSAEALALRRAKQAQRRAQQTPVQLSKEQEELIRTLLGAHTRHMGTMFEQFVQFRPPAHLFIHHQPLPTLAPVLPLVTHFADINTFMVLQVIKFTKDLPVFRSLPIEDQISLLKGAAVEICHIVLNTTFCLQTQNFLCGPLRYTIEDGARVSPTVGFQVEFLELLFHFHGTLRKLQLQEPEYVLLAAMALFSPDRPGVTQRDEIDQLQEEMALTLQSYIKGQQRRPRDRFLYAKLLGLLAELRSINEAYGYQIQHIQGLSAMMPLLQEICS

On to `CCCC[n+]1cccc(C)c1`, for which the Potency entry in test [1], in test [2], in test [3], in [4] and in test [5] was “inactive” in each case.
For `CC[N+]1(C)CCCC1`, the Potency result in [1], in [2], in [3], in test [4] and in test [5] was “inactive” each time.
Regarding `CCOP(=S)(OCC)Oc1ccc2c(C)c(Cl)c(=O)oc2c1`, the Potency entry in test [1], in [3], in test [4], in [6], in test [5] and in [8] was “inactive” throughout. The Potency entry in test [10] was “inactive”. For the same compound, the Potency entry in [2] was “inactive and 15.5 µM (active)”; in [7], 31 µM (active) and 27.3 µM (active) and 29.8 µM (active); in [9], “inactive and 11.9 µM (active)”.
`COP(=O)(OC)C(O)C(Cl)(Cl)Cl` (stereo not given): the Potency result in [1], in test [2], in [3], in test [4], in test [6] and in test [5] was “inactive” throughout. In addition, the Potency result in test [9] and in [10] was “inactive” throughout. Further, the Potency in test [8] is 24.6 µM (active) and inactive.
As for `O=C(O)COc1ccc(Cl)cc1Cl`, the Potency entry in test [1], in test [2], in test [3], in test [4] and in [5] was “inactive” in each case.
With `CCCC[n+]1ccccc1C`, the Potency result in [1], in test [2], in test [3], in [4] and in [5] was “inactive” throughout.
For `CCn1cc[n+](C)c1C`, the Potency result in [1], in [2], in test [3], in test [4] and in test [5] was “inactive” throughout.
As for `CCC[N+]1(C)CCCC1`, the Potency entry in test [1], in [2], in [3], in test [4] and in test [5] was “inactive” each time.
On to `O=C(O)CC(O)(CC(=O)O)C(=O)O`, for which the Potency entry in test [1], in [2], in test [3], in [4] and in test [5] was “inactive” throughout.
With `Cc1cc(Cl)ccc1N`, the Potency entry in [1], in test [2], in test [3], in [4], in [6] and in [7] was “inactive” in each case. For the same compound, the Potency entry in [5] and in test [10] was “inactive” in each case.
`Cc1cc(Cl)ccc1OCC(=O)O`: the Potency entry in test [1], in [2], in test [3], in test [4], in [6] and in [7] was “inactive” in each case. Moreover, the Potency result in [5] and in test [10] was “inactive” throughout.
In the case of `CCCC[N+]1(C)CCCC1`, the Potency result in test [1], in test [2], in [3], in test [4] and in test [5] was “inactive” throughout.
As to `C[C@]12CCC(=O)C=C1CC[C@@H]1[C@@H]2CC[C@]2(C)C(=O)CC[C@@H]12`, the Potency entry in test [1], in test [2], in test [3], in test [4], in test [6] and in test [7] was “inactive” each time. Further, the Potency entry in test [5], in [9] and in test [10] was “inactive” throughout. The Potency in [8] is 67.4 µM (active) and inactive.
Regarding `Cc1cc(-c2ccc(N)c(C)c2)ccc1N`, the Potency result in [1], in [3], in [4], in test [6] and in test [5] was “inactive” throughout. For the same compound, the Potency in test [2] was 36 µM (active) and 56.2 µM (active) and 63.3 µM (active); in test [7], 12.2 µM (active); in test [10], 1.35 µM (active).
`CCCCn1cc[n+](C)c1C`: the Potency entry in test [1], in [2], in [3], in test [4] and in test [5] was “inactive” in each case.
With `CCCCCCn1cc[n+](C)c1`, the Potency entry in test [1], in test [2], in [3], in test [4] and in [5] was “inactive” in each case.
Consider `CNC`, for which the Potency result in [1], in test [2], in [3], in test [4] and in test [5] was “inactive” throughout.
For the compound `CCNc1nc(Cl)nc(NCC)n1`, the Potency result in [1], in [2], in [3], in [4], in [6] and in test [7] was “inactive” each time. The Potency entry in test [5], in test [8], in [9] and in test [10] was “inactive” each time.
As to `COCC(=O)N(c1c(C)cccc1C)C(C)C(=O)OC` (stereo not given), the Potency result in [1], in test [2], in test [3], in test [4], in test [6] and in [7] was “inactive” throughout. The Potency entry in [5], in test [8], in test [9] and in test [10] was “inactive” in each case.
Consider `O=c1nc(O)n(Cl)c(=O)n1Cl`, for which the Potency result in test [1], in test [2], in test [3], in test [4], in test [5] and in test [8] was “inactive” in each case. In addition, the Potency result in test [9] was “inactive”.
On to `CCCCCC[n+]1ccccc1`, for which the Potency result in [1], in test [2], in test [3], in test [4] and in test [5] was “inactive” each time.
As to `CCCC[n+]1ccc(C)cc1`, the Potency result in [1] is “inactive and 68.2 µM (active)”; in [2], 20.3 µM (active) and inactive. The Potency result in test [3], in test [4] and in [5] was “inactive” in each case.
For the compound `COP(=O)(OC)OC=C(Cl)Cl`, the Potency entry in test [1], in test [2], in test [3], in test [4] and in test [5] was “inactive” in each case.
In the case of `O=C(O)C(Cl)(Cl)Cl`, the Potency entry in test [1], in [2], in test [3], in test [4], in test [6] and in [7] was “inactive” each time. The Potency entry in test [5] and in test [10] was “inactive” each time.
On to `Oc1ccccc1-c1ccccc1`, for which the Potency entry in [1], in [2], in test [3], in test [4], in test [6] and in test [5] was “inactive” in each case. In addition, in test [7], the Potency result was “inactive and 35.2 µM (active)”.
